# Assay results from PubChem BioAssay (NCI).
# The panel holds about 79,000 compounds, 15% with a hit somewhere; the sample as a whole holds those more often. A number with no mark means an inactive call. Activity calls are given as the source filed them. Cut-off read from the data, not from the text of the source: active = growth inhibition above about 70%; inactive = the rest.
# Assay: NCI Yeast Anticancer Drug Screen. Data for the cln2 rad14 strain (AID 165);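 note: 0% = growth equal to vehicle treated cultures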
# Details: S. cerevisiae cln2 rad14 strain, at 50.0 µM, hits give high values
# Method in brief: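 Growth of compound-exposed yeast (cln2 rad14 genotype) measured and expressed as inhibition relative to vehicle.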
row,SMILES,growth inhibition
1,CCSCC1(c2ccc(OC)cc2)NC(=O)NC1=O (stereo not given),-10.1%
2,CCN(CC)CC(C)(C)C(O)c1ccc(OC)c2ccccc12 (stereo not given),-26.8%
3,CCC(CC)=C(c1ccc(C)cc1)c1ccc(C)cc1,-52.8%
4,Oc1cc(CN2COc3ccccc32)c(O)cc1CNC1CCCCC1,62.5%
5,OCCN(/N=C\c1ccc2ccccc2c1)C1=NCCN1,-28.2%
6,C=CCOCCC(OCC=C)OCC=C,-23.9%
7,COC(=O)C(=O)C(C(=O)C(=O)Nc1ccc(C)cc1C)c1nc2ccc(Cl)cc2[nH]c1=O (stereo not given),-23.6%
8,Cc1[nH]c(=O)[nH]c(=O)c1NC=O,14.6%
9,c1ccc(C[n+]2cccc3ccccc32)cc1,6.25%
10,COC(=O)c1ccc(N(C)CC/C(CNc2nc(N)[nH]c(=O)c2[N+](=O)[O-])=N\NC(N)=O)cc1,6.25%
11,CCSC(C(O)C(O)C(O)C(O)CO)n1cnc2c(SC)ncnc21 (stereo not given),-26%
12,CN(c1nc(=[N+](C)C)ss1)C1CCCCC1,-39.5%
13,CC1=CC(=O)Nc2ccccc2S1,17%
14,O=C(CC(=O)c1ccc(Cl)s1)C(=O)NC1C2CC3CC(C2)CC1C3 (stereo not given),-26.6%
15,CCCCCCOC(=O)NC1c2ccccc2Oc2ccccc21,-7.2%
16,CC[O-].CC[O-].O=C1c2ccccc2C(=O)c2c(O)ccc([O-])c21.O=C1c2ccccc2C(=O)c2c(O)ccc([O-])c21.[Ti+4],-4.3%
17,O=C(Nc1cc(Cl)c(I)cc1Cl)C(F)(F)F,-8.35%
18,C[N+]1(C)C2Cc3ccccc3C1Cc1ccccc12,10.4%
19,Cc1ccnc(SCC(=O)O)n1,12.9%
20,CO/[N+]([O-])=C\C(=O)N/C=C/C(=O)O,18.7%

row,SMILES,growth inhibition
1,CC(C)(CCCCC(C)(C)C1NC(=O)N1)C1NC(=O)N1,-46.5%
2,CCCC(O)c1ccccc1C (stereo not given),-17.2%
3,CC(NC(=O)C(N)CC(=O)O)NC(=O)C1CCC1 (stereo not given),24.6%
4,Nc1nc(=O)[nH]c2n[nH]nc12,-3.15%
5,CC/C(=C/CO)c1ccccc1,6.05%
6,CN(C)c1ccc(/C=C2\CCc3ccccc3C2=O)cc1Br,-9.05%
7,CCc1ccc(NS(=O)(=O)c2ccc3ccccc3c2)cc1,94.6% (active)
8,NS(=O)(=O)c1ccc(NC2=CC(=O)C(=O)c3ccccc32)cc1,2.4%
9,Cc1ccc(C(=O)C[N+]2(C)CCOCC2)cc1,-21.9%
10,COc1cc(/C=N/N=C(\N)NO)cc(OC)c1OC,6.35%
11,COc1ccc(Nc2cc(N)nc(N)n2)c(=S)[nH]1,1.75%
12,Cc1cccc(NC(=O)/C=C/c2ccccc2)n1,-81.3%
13,N#CCOc1ccc(/C=C/C(=O)c2ccc(Cl)cc2)cc1,-23.1%
14,COc1cc(/C=C\C(=O)c2cccc([N+](=O)[O-])c2)cc(OC)c1OC,12.5%
15,Cc1cccc(CC(CC(=O)O)C(=O)O)c1 (stereo not given),11.6%
16,CCOC(=O)c1c(NN)n[nH]c1C,4%
17,CCCCOC(=O)c1cc2ccccc2oc1=O,15.7%
18,C=C(C)CCCC(C)C(O)C=O (stereo not given),1.75%
19,COC1OC2COC(c3ccccc3)OC2C2C1N2C(=S)SC (stereo not given),-17.6%
20,Cc1ccc(N=Nc2ccc(C)cc2NC(=S)Nc2ccccc2)cc1,-20.9%

# Assay: NCI Yeast Anticancer Drug Screen. Data for the bub3 strain (AID 167)
# Details: S. cerevisiae bub3 mutant strain, at 50.0 µM, hits give high values
# Method in brief: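 Whole-cell yeast assay. The mutant strain was incubated with compounds, and growth inhibition was determined by comparison with vehicle-treated cells.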
row,SMILES,growth inhibition
1,CCSCC1(c2ccc(OC)cc2)NC(=O)NC1=O (stereo not given),-10.7%
2,CCN(CC)CC(C)(C)C(O)c1ccc(OC)c2ccccc12 (stereo not given),9.45%
3,CCC(CC)=C(c1ccc(C)cc1)c1ccc(C)cc1,4.7%
4,Oc1cc(CN2COc3ccccc32)c(O)cc1CNC1CCCCC1,-33.7%
5,OCCN(/N=C\c1ccc2ccccc2c1)C1=NCCN1,-2.5%
6,C=CCOCCC(OCC=C)OCC=C,-1.3%
7,COC(=O)C(=O)C(C(=O)C(=O)Nc1ccc(C)cc1C)c1nc2ccc(Cl)cc2[nH]c1=O (stereo not given),-22.4%
8,Cc1[nH]c(=O)[nH]c(=O)c1NC=O,-11.8%
9,c1ccc(C[n+]2cccc3ccccc32)cc1,-1.95%
10,COC(=O)c1ccc(N(C)CC/C(CNc2nc(N)[nH]c(=O)c2[N+](=O)[O-])=N\NC(N)=O)cc1,-7.55%
11,CCSC(C(O)C(O)C(O)C(O)CO)n1cnc2c(SC)ncnc21 (stereo not given),-4.95%
12,CN(c1nc(=[N+](C)C)ss1)C1CCCCC1,-12.8%
13,CC1=CC(=O)Nc2ccccc2S1,56%
14,O=C(CC(=O)c1ccc(Cl)s1)C(=O)NC1C2CC3CC(C2)CC1C3 (stereo not given),12.2%
15,CCCCCCOC(=O)NC1c2ccccc2Oc2ccccc21,7.45%
16,CC[O-].CC[O-].O=C1c2ccccc2C(=O)c2c(O)ccc([O-])c21.O=C1c2ccccc2C(=O)c2c(O)ccc([O-])c21.[Ti+4],-17.9%
17,O=C(Nc1cc(Cl)c(I)cc1Cl)C(F)(F)F,7.05%
18,C[N+]1(C)C2Cc3ccccc3C1Cc1ccccc12,3.75%
19,Cc1ccnc(SCC(=O)O)n1,10.6%
20,CO/[N+]([O-])=C\C(=O)N/C=C/C(=O)O,23.6%

row,SMILES,growth inhibition
1,CC(C)(CCCCC(C)(C)C1NC(=O)N1)C1NC(=O)N1,-9.1%
2,CCCC(O)c1ccccc1C (stereo not given),4.6%
3,CC(NC(=O)C(N)CC(=O)O)NC(=O)C1CCC1 (stereo not given),8.6%
4,Nc1nc(=O)[nH]c2n[nH]nc12,-2.35%
5,CC/C(=C/CO)c1ccccc1,10.8%
6,CN(C)c1ccc(/C=C2\CCc3ccccc3C2=O)cc1Br,3.95%
7,CCc1ccc(NS(=O)(=O)c2ccc3ccccc3c2)cc1,96.5% (active)
8,NS(=O)(=O)c1ccc(NC2=CC(=O)C(=O)c3ccccc32)cc1,-7.55%
9,Cc1ccc(C(=O)C[N+]2(C)CCOCC2)cc1,8.4%
10,COc1cc(/C=N/N=C(\N)NO)cc(OC)c1OC,1%
11,COc1ccc(Nc2cc(N)nc(N)n2)c(=S)[nH]1,3.05%
12,Cc1cccc(NC(=O)/C=C/c2ccccc2)n1,9.15%
13,N#CCOc1ccc(/C=C/C(=O)c2ccc(Cl)cc2)cc1,20.4%
14,COc1cc(/C=C\C(=O)c2cccc([N+](=O)[O-])c2)cc(OC)c1OC,29.1%
15,Cc1cccc(CC(CC(=O)O)C(=O)O)c1 (stereo not given),-2.45%
16,CCOC(=O)c1c(NN)n[nH]c1C,7.1%
17,CCCCOC(=O)c1cc2ccccc2oc1=O,27.2%
18,C=C(C)CCCC(C)C(O)C=O (stereo not given),-5.35%
19,COC1OC2COC(c3ccccc3)OC2C2C1N2C(=S)SC (stereo not given),-0.75%
20,Cc1ccc(N=Nc2ccc(C)cc2NC(=S)Nc2ccccc2)cc1,7.7%
